The structures appear in SMILES notation. This is part of a sample that, as a whole, favours compounds with a hit. Of some 83,000 tested, about 20% had one in any assay.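 Testing used 96-well plates and a 48-hour single-concentration exposure. Example: -40 means 40% of the starting cells died.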 Unmarked numbers belong to inactive results. Calls of active or inactive are those of the source. The calls were made as follows: active = growth percent below 10; inactive = the rest.

Common to all, as to test: NCI-60 one-dose screen, 48 h (100 = growth as untreated, 0 = no growth, -100 = all killed)
The test system of one test is SK-MEL-2 melanoma. The following applies: 10 µM.
The subject of the next test is EKVX NSCLC. The following applies: 10 µM.
The test system of a further test is SN12C renal. The following applies: 10 µM.
The next test deals with UO-31 renal. The following applies: 10 µM.
The subject of the next test is TK-10 renal. As to conditions: 10 µM unless noted.
The subject of a further test is ACHN renal. As to conditions: 10 µM.
A further test concerns CAKI-1 renal. The following applies: 10 µM.
In another test the test system is A498 renal. As to conditions: 10 µM.
A further test deals with CCRF-CEM leukemia. The following applies: 10 µM.
The next test has as its system MOLT-4 leukemia. As to conditions: 10 µM.

Take `Cc1cc(N)c(S(=O)(=O)O)c(N)c1`: the growth is 109% in the test with SK-MEL-2 melanoma; 98.9% in the test with EKVX NSCLC; 93.8% in the test with SN12C renal; 79.1% in the test with UO-31 renal; 105% in the test on TK-10 renal; 100% in the test with ACHN renal. The growth in the test on CAKI-1 renal is 90.1%; in the test on A498 renal it was 101%; in the test with CCRF-CEM leukemia, 98.1%; in the test with MOLT-4 leukemia, 5.11% (active).
Turning to `CN(C)c1ccc(C(c2ccc(O)cc2)c2ccc(N(C)C)cc2)cc1`, the growth was 101% in the test on SK-MEL-2 melanoma; 91.3% in the test with EKVX NSCLC; 92% in the test with SN12C renal; 81.2% with UO-31 renal; 117% with TK-10 renal; 103% with ACHN renal. The growth with CAKI-1 renal was 93.7%; with A498 renal it was 85.8%; in the test on CCRF-CEM leukemia, 96.3%; in the test on MOLT-4 leukemia, 86.4%.
For `Nc1ccc(N)c([N+](=O)[O-])c1`, the growth with SK-MEL-2 melanoma is 115%; in the test on EKVX NSCLC, 110%; in the test on SN12C renal it was 97.8%; with UO-31 renal, 88.2%; in the test with TK-10 renal it was 130%; with ACHN renal, 102%. Moreover, the growth with CAKI-1 renal is 106%; in the test with A498 renal it was 100%; with CCRF-CEM leukemia it was 107%; in the test with MOLT-4 leukemia it was 104%.
`COc1nc(N)nc2c1ncn2C1OC(CO)CC1O` (stereo not given): the growth in the test with SK-MEL-2 melanoma is 106%; in the test with EKVX NSCLC it was 102%; in the test on SN12C renal, 103%; in the test on UO-31 renal, 82.4%; with TK-10 renal, 105%; in the test on ACHN renal, 97.4%. The growth was 104% in the test on CAKI-1 renal, 114% with A498 renal, 58.8% in the test with CCRF-CEM leukemia and 97.7% in the test with MOLT-4 leukemia.
For the compound `CCCCC(CC)COC(C)=O` (stereo not given), the growth is 106% with SK-MEL-2 melanoma; 101% with EKVX NSCLC; 101% with SN12C renal; 88.3% in the test with UO-31 renal; 102% with TK-10 renal; 106% in the test on ACHN renal. In addition, the growth in the test with CAKI-1 renal was 96.9%; in the test with A498 renal, 86.3%; in the test on CCRF-CEM leukemia it was 108%; in the test with MOLT-4 leukemia, 105%.
As to `CC1(C)OC(=O)C(c2ccsc2)C(=O)O1`, the growth was 112% with SK-MEL-2 melanoma; 105% in the test with EKVX NSCLC; 107% in the test with SN12C renal; 84.4% in the test with UO-31 renal; 91.8% in the test with TK-10 renal; 107% with ACHN renal. In addition, the growth with CAKI-1 renal is 100%; in the test with A498 renal, 113%; with CCRF-CEM leukemia it was 106%; with MOLT-4 leukemia, 105%.
On to `N/N=C(/Cc1ccccc1)NNC(N)=S`, for which the growth in the test on SK-MEL-2 melanoma is 104%; with EKVX NSCLC, 91.9%; with SN12C renal, 104%; with UO-31 renal it was 81.4%; in the test with TK-10 renal, 118%; in the test with ACHN renal, 104%. Moreover, the growth with CAKI-1 renal is 96.4%; in the test with A498 renal it was 87.5%; with CCRF-CEM leukemia it was 93.8%; in the test with MOLT-4 leukemia it was 98.4%.
Turning to `CC(=O)OCC1OC(OC2=C(CC=C(C)C)C(=O)c3ccccc3C2=O)C(OC(C)=O)C(OC(C)=O)C1OC(C)=O` (stereo not given), the growth in the test with SK-MEL-2 melanoma is 58.7%; in the test with EKVX NSCLC, 15.6%; in the test with SN12C renal, 52%; in the test with UO-31 renal, 38.6%; with TK-10 renal, 87.4%; in the test with ACHN renal it was 12.8%. In addition, the growth in the test on CAKI-1 renal is 68.5%; in the test on A498 renal, 22.6%; in the test on CCRF-CEM leukemia it was -25.8% (active); with MOLT-4 leukemia it was -26.7% (active).
For the compound `NCCC(=O)c1ccc(Cl)cc1`, the growth in the test on SK-MEL-2 melanoma was 101%; in the test on EKVX NSCLC, 110%; in the test on SN12C renal, 108%; with UO-31 renal, 85.7%; in the test on TK-10 renal, 102%; in the test with ACHN renal, 121%. Further, the growth in the test on CAKI-1 renal is 101%; in the test on A498 renal, 107%; with CCRF-CEM leukemia, 103%; in the test with MOLT-4 leukemia it was 89.6%.
Regarding `Cc1cc(OCCO)cc(C)c1Cl`, the growth in the test on SK-MEL-2 melanoma is 117%; with EKVX NSCLC, 142%; in the test on SN12C renal, 98.9%; in the test with UO-31 renal, 109%; with TK-10 renal, 123%; with ACHN renal, 116%. In addition, the growth in the test on CAKI-1 renal was 115%; in the test with A498 renal it was 102%; in the test with CCRF-CEM leukemia, 96.3%; in the test with MOLT-4 leukemia, 100%.
On to `O=S(=O)(O)C(Nc1ccccc1)c1ccccc1` (stereo not given), for which the growth with SK-MEL-2 melanoma was 82.2%; in the test with EKVX NSCLC it was 104%; in the test with SN12C renal it was 97.8%; with UO-31 renal, 92.7%; in the test with TK-10 renal, 100%; in the test with ACHN renal it was 97.6%. The growth in the test with CAKI-1 renal is 93.8%; in the test with A498 renal it was 81.3%; in the test with CCRF-CEM leukemia, 115%; in the test with MOLT-4 leukemia it was 106%.
Turning to `CCC(C)(O)c1ccc(C)cc1` (stereo not given), the growth with SK-MEL-2 melanoma was 98%; with EKVX NSCLC, 109%; with SN12C renal, 102%; in the test on UO-31 renal, 91.4%; in the test with TK-10 renal it was 99.6%; in the test with ACHN renal it was 108%. Also, the growth is 104% in the test on CAKI-1 renal, 96.9% in the test on A498 renal, 99.3% with CCRF-CEM leukemia and 95.6% in the test with MOLT-4 leukemia.
Turning to `Nc1ccc(CC(=O)O)c(N)c1`, the growth in the test on SK-MEL-2 melanoma was 113%; in the test with EKVX NSCLC it was 101%; in the test with SN12C renal it was 102%; with UO-31 renal it was 89%; in the test on TK-10 renal, 105%; with ACHN renal, 104%. Moreover, the growth in the test on CAKI-1 renal is 89%; in the test with A498 renal it was 62.8%; with CCRF-CEM leukemia, -27.4% (active); in the test on MOLT-4 leukemia, 101%.
For `O=[N+]([O-])c1ccc(CO)cc1`, the growth in the test with SK-MEL-2 melanoma was 118%; with EKVX NSCLC, 101%; with SN12C renal, 106%; in the test with UO-31 renal, 93.5%; with TK-10 renal it was 99.8%; in the test on ACHN renal, 111%. The growth in the test with CAKI-1 renal was 102%; with A498 renal, 110%; in the test with CCRF-CEM leukemia, 105%; in the test on MOLT-4 leukemia, 100%.
As to `CC(=O)c1cc2c(cc1F)C(C)(C)CCC2(C)C`, the growth with SK-MEL-2 melanoma was 104%; in the test with EKVX NSCLC, 111%; in the test with SN12C renal it was 98.5%; in the test with UO-31 renal, 80%; with TK-10 renal, 109%; in the test on ACHN renal it was 91.9%. In addition, the growth is 112% with CAKI-1 renal, 92.6% with A498 renal, 120% in the test with CCRF-CEM leukemia and 89.1% in the test on MOLT-4 leukemia.
